Compound activity as filed in PubChem BioAssay.
Epigenetic mod = derepresses silenced GFP locus in mouse C127i cells; mouse C127i GFP locus derepression, cytometry, 30 h; Potency, µM (highest dose often 46.1 µM); 68,000 tested, 0.09% active; AID 597
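Derepression screen: silenced CMV-GFP reporter in murine C127i cells, 30 h compound incubation at 37 C, washed cells imaged by laser-scanning cytometer to enumerate GFP-expressing objects of 20 to 120 um.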
Tau filament bind = tau filament binding; P10636; recombinant tau filaments, thioflavin S fluorescence, 15 h; filaments grown with octadecylsulfate alongside compound; Potency, µM (highest dose often 57.1 µM); 71,000 tested, 2% active; AID 596;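 further: actives lower thioflavin S fluorescence by blocking filaments or displacing dye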
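Tau 2 uM in ThS buffer dispensed; compound added; 60 uM ODS added (finals 1 uM tau, 30 uM ODS); 15 h 37 C; fluor ex450/em510.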
15-hLO inh = 15-hLO (ALOX15) enzyme inhibition; purified 15hLO-1, xylenol orange hydroperoxide absorbance; 74,000 tested, 1.4% active; AID 887; Potency, µM (highest dose often 57.1 µM), actives largely listed as inhibitors; further: nearly all actives have a fitted effect of over 55% in size
Target sequence (P16050 whole entry, looked up): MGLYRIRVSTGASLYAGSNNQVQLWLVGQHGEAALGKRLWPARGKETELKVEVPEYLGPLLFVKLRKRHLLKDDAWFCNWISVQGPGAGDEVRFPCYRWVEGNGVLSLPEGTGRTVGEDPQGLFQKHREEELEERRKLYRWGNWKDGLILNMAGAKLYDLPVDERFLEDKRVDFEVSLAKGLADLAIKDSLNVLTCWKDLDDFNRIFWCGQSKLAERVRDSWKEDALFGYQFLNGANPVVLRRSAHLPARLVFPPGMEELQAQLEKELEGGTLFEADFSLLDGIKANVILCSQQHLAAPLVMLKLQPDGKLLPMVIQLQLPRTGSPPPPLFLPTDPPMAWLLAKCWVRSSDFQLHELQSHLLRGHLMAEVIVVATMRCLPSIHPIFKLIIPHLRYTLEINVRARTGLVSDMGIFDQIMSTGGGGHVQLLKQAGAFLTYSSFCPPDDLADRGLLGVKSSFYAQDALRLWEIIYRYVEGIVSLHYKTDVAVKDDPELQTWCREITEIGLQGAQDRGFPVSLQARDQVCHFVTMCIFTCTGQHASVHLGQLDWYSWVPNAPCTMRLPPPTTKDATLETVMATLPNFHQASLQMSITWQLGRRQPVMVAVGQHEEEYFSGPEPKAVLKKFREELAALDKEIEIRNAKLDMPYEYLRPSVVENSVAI
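Compounds were preincubated 15 min at room temperature with 40 nM purified human enzyme (25 mM Hepes pH 7.5, 0.01% Triton X-100); 50 uM arachidonic acid reacted 6 min. Fe-xylenol orange detection, 30 min, absorbance ratio 573/405 nm.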
Pol III holo inh = inhibitors of bacterial DNA polymerase III holoenzyme; reconstituted DNA polymerase III holoenzyme replication, biochemical; Potency, µM (highest dose often 57.1 µM); 71,000 tested, 0.25% active
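Reconstituted *E. coli* holoenzyme (0.35 nM Pol III, 1 nM beta, 154 nM SSB, 2 nM primase) was preincubated with compound for 15 min at RT. Synthesis on 1.4 nM ssM13Gori ran 35 min, then was stopped with PicoGreen/EDTA and read as dsDNA fluorescence.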
HBB splicing = alters splicing of the hemoglobin beta chain; HBB splicing reporter cell assay, activation; EGFP reporter with mutant IVS2-654 intron; response scale: normalised to 500 nM splice-correcting PNA; Potency, µM (top dose mostly 46.1 µM), most hits filed as activators; 65,000 tested, 0.06% active; AID 925
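Compounds were applied for 2 days to HeLa EGFP-654 cells, 500/well in Optimem with 2% FCS. The reporter's EGFP is disrupted by mis-splicing of beta-globin intron IVS2-654. Readout: summed well GFP fluorescence from 488 nm laser scanning; reference was 500 nM antisense […] 654 PNA.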
UbGFP stabilizer = ubiquitin-GFP accumulation via proteasome inhibition | Ubiquitin-GFP reporter cells, proteasome inhibition, GFP fluorescence; response scale: untreated = 0%, 10 µM MG-132 = 100% | Potency, µM (doses to about 45.9 µM), usual class: activators | 67,000 tested, under 10 active | AID 526; active means well fitted activation curve with a large enough effect, not every such curve was filed as active; inconclusive means small, poorly fitted or top-dose-only effect, or another doubt; inactive means no such curve, though single readings can be large or run the other way
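Proteasome block read as GFP accumulation: ubiquitin(G76V)-GFP U2OS cells exposed to compound (2.9 nM–46 uM) for 4 hr at 37 C. Normalization used untreated cells as 0% and 10 uM MG-132 as 100%; concentration-response curves fitted.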
Of the large screens only hits and unclear results are named; the others gave an inactive call; ! = repeats disagree. A selection: hits, their analogues and other compounds. The true share with any hit is near 3.2%. Unless noted, the call rests on the fitted dose curve; in most records, active means well fitted curve in the direction sought with a large enough effect; inconclusive means small, poorly fitted or top-dose-only effect, or another doubt; inactive means no such curve, though single readings can be large; an effect the other way counts as inactive or inconclusive.

Cc1onc(-c2ccccc2Cl)c1C(=O)OCC(=O)N1CCCc2ccccc21	15-hLO inh 20µM
CC(=C/C=C/C(C)=C/C=C/C=C(C)/C=C/C=C(C)/C=C/C(=O)O)/C=C/C(=O)O	Tau filament bind 25µM (no result: Epigenetic mod, UbGFP stabilizer)
COc1ccc(C(=O)Oc2c(CN3CCOCC3)cc(Cl)c3cccnc23)cc1	Epigenetic mod 7.9µM
CCN(CC)C(C)CN1c2ccccc2Sc2ccccc21 (stereo unspecified)	15-hLO inh 25µM (no result: Epigenetic mod, Tau filament bind, Pol III holo inh, HBB splicing, UbGFP stabilizer)
Cc1noc(C)c1-c1cc(N2CCNCC2)ncn1	none
CN(C)c1nc(-c2ccoc2)nc2ccccc12	Tau filament bind 16µM, 15-hLO inh inconclusive
O=C(CSc1nc2ccc(S(=O)(=O)N3CCOCC3)cc2[nH]1)N1CCOCC1	15-hLO inh 7.9µM
CNCCCC1c2ccccc2C=Cc2ccccc21	Tau filament bind 5µM!
O=C(c1cnccn1)N1CCC2(CC1)CCN(c1cccc(-c3ccccc3)c1)CC2	none
C=CCSC1=C(C#N)C(c2ccccc2Cl)CC(=O)N1 (stereo unspecified)	none
Cc1ccc(C(=O)Nc2ccc(S(=O)(=O)O)c3cc(S(=O)(=O)O)cc(S(=O)(=O)O)c23)cc1NC(=O)c1cccc(NC(=O)Nc2cccc(C(=O)Nc3cc(C(=O)Nc4ccc(S(=O)(=O)O)c5cc(S(=O)(=O)O)cc(S(=O)(=O)O)c45)ccc3C)c2)c1	Tau filament bind inconclusive, Pol III holo inh 32µM
CCn1c(=N)c(C(=O)NCc2cccnc2)cc2c(=O)n3cccc(C)c3nc21	none (no result: HBB splicing)
O=c1[nH]c2cc3c(cc2cc1CN(Cc1cccs1)Cc1nnnn1Cc1ccco1)OCCO3	15-hLO inh 10µM
CCOC(=O)CCN1C(=O)[C@H]2[C@H]3[C@H](O)[C@H](O)C/C(=N/OC[C@@H](O)COCc4ccco4)[C@H]3CC[C@@H]2C1=O	none (no result: Epigenetic mod, Tau filament bind, Pol III holo inh, UbGFP stabilizer)
Cn1c(CNc2nc3ccccc3n2C)nc2ccccc21	none
O=C1c2c(O)ccc(O)c2C(=O)c2c(NCCNCCO)ccc(NCCNCCO)c21	Epigenetic mod inconclusive, Tau filament bind 4µM, Pol III holo inh 1µM
CN1CCN([C@@H]2Cc3ccccc3Sc3ccc(Cl)cc32)CC1	none
CC(C)(CO[C@H]1C[C@H]2CC[C@@]1(C)C2(C)C)[N+](=O)[O-]	none
CCN(CCNS(=O)(=O)c1ccc2c(c1)oc(=O)n2C)c1ccccc1	none
CCCCC(CC)COCC1CO1 (stereo unspecified)	none (no result: Epigenetic mod, UbGFP stabilizer)
COc1ccccc1N1CCN(C/C=C/c2ccc(N(C)C)cc2)CC1	Tau filament bind inconclusive, 15-hLO inh 25µM
O=C(CSc1nnc(-c2cccs2)n1CC1CCCO1)c1cc2ccccc2o1 (stereo unspecified)	Tau filament bind 16µM
N=C(N)S[C@H]1c2ccccc2-c2cc([N+](=O)[O-])ccc21	Tau filament bind inconclusive
